Assay [1] can be described thus: qHTS for compounds that reverse cellular toxicity of Amyloid beta (A-beta) peptide in yeast: LOPAC Validation Assay (AID 720559).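 Note: plate controls were DMSO for no effect and equimolar ferric chloride plus clioquinol rescue for full effect.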 A digest of the protocol: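 OD600 growth readout after 48 hr at 30 C; A-beta-toxic yeast plus pinned compounds in medium. Normalization: DMSO = negative, equimolar FeCl3 + clioquinol = positive.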
Assay [2] is described as follows: qHTS for Activators of Parkin Expression: LOPAC Validation Assay (NLuc Reporter) (AID 720572). A digest of the protocol:
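Compound effects on Parkin promoter activity were measured as NanoLuc luminescence after 24 h at 37 C. The neuronal reporter line also carried FLuc, which was read first. LOPAC compounds were tested at 7 concentrations, with normalization to DMSO (0%) and positive control (100%).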
A general note: In qHTS, concentration-response curves come from the screen itself.

Assay [3] in a line: qHTS for Activators of Parkin Expression: LOPAC Validation Assay (FLuc Reporter) (AID 720573). The method in brief:
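FLuc luminescence read-out from a neuronal line expressing a Parkin-promoter-driven coincidence reporter. Cells treated 24 h at 37 C, 5% CO2 with compounds at 7 concentrations; signal increase normalized to DMSO and positive control.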

Assay [4] is described as follows: qHTS assay for small molecule agonists of the antioxidant response element (ARE) signaling pathway measured by Nrf2-dependant transcriptional activity (AID 720636; active = well fitted curve in the direction sought with a large enough effect in the repeat runs; an effect the other way counts as inactive or inconclusive;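 note: HepG2 cells with an ARE-driven luciferase reporter; % of control where 0% means no effect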). A digest of the protocol:
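HepG2 ARE-luc reporter line, 1% dialyzed FBS; 6 hr attachment at 37 C, compound pinned in, 16 hr at 37 C/5% CO2; ONE-Glo, 30 min RT, luminescence read.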

Assay [5] is described as follows: qHTS assay for small molecule antagonists of the retinoid-related orphan receptor gamma (ROR-gamma) signaling pathway - cell viability counter screen (AID 720652; active = well fitted curve in the direction sought with a large enough effect in the repeat runs; an effect the other way counts as inactive or inconclusive;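 note: CHO reporter cells with doxycycline-induced ROR-gamma expression; compound exposure lasted 16 hr before ATP read; % is set by controls: 0 for no effect and ±100 for the full control effect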). A digest of the protocol: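 Steps: seed CHO cells bearing TET-inducible ROR and ROR response element-luciferase; rest 5 hr at 37 C; add compound, then doxycycline; incubate 16 hr; add CellTiter-Glo and read luminescence as ATP-based viability.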

Assay [6] is described as follows: qHTS assay for small molecule agonists of the antioxidant response element (ARE) signaling pathway measured by Nrf2-dependant transcriptional activity - cell viability counter screen (AID 720653; active = well fitted curve in the direction sought with a large enough effect in the repeat runs; an effect the other way counts as inactive or inconclusive; note: % is set by controls: 0 for no effect and ±100 for the full control effect). The note with it: ARE-bla HepG2 viability, CellTiter-Glo ATP luminescence, 16 h; max response: stronger effect = lower value. The method in brief: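 Cytotoxicity counter screen: intracellular ATP quantified by CellTiter-Glo luminescence in the same ARE-bla HepG2 plates, after 16 h compound exposure and a 2 h beta-lactamase substrate step.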

For assay [7], the target named is T1, Hexokinase-4 (Homo sapiens) + Glucokinase regulatory protein (Homo sapiens) (UniProt P35557+Q14397). Put plainly: qHTS assay for inhibitors of recombinant human GCK-GKRP interaction: Diaphorase-coupled assay (AID 743205). A digest of the protocol: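 Resorufin fluorescence (525/590 nm), read each minute over 30 min, reports GCK activity coupled via G6PDH and diaphorase. Reaction: 10 nM GST-GCK, 10 nM FLAG-GKRP, 5 mM glucose, 0.4 mM ATP, 0.15 mM NADP+, 0.1 mM resazurin.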
T1 sequence (P35557 whole entry, looked up): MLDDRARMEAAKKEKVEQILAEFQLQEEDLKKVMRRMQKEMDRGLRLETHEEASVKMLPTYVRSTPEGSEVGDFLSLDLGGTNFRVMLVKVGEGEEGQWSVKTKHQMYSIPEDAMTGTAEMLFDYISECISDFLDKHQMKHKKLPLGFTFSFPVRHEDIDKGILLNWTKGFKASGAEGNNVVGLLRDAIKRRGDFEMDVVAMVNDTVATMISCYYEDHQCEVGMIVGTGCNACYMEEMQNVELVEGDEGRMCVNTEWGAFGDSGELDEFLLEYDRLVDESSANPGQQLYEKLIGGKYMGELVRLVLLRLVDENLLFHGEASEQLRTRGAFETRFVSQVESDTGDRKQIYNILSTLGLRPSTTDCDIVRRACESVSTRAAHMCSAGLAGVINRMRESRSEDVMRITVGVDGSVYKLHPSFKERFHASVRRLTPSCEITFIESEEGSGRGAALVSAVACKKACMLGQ
T1 sequence (Q14397 whole entry, looked up): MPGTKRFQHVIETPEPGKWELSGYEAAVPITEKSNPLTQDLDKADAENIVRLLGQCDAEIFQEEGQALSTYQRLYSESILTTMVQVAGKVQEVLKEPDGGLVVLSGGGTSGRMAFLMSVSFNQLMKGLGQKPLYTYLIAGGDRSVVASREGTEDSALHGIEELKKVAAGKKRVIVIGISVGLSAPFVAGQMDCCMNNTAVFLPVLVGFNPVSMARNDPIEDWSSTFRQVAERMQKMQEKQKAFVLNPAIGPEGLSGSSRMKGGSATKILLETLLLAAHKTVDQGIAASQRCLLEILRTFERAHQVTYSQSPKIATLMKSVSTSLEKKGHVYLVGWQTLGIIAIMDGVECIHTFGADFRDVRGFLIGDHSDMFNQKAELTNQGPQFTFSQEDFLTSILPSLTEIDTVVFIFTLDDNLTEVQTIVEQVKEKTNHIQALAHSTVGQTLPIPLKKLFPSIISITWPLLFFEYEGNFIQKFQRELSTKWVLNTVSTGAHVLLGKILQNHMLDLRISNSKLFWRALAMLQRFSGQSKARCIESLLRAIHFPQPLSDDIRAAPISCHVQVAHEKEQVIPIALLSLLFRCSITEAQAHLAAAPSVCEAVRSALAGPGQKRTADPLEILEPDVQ

Assay [8] has as its target T1, Hexokinase-4 (Homo sapiens) + Glucokinase regulatory protein (Homo sapiens). Kind of assay: qHTS assay for inhibitors of recombinant human GCK-GKRP interaction: ADP-Glo assay (AID 743206).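 Note: plate controls were DMSO plus enzyme for no effect and no enzyme for full effect.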 A digest of the protocol:
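Pin-transferred compounds meet a 15 nM GST-GCK/15 nM FLAG-GKRP/2 uM S6P mix (dispense concentrations). ATP is then added to 0.4 mM final with 5 mM glucose, and the reaction runs 60 min at room temperature. ADP is quantified luminescently.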

Assay [9] has the same target. Put plainly: qHTS assay for inhibitors of recombinant human GCK-GKRP interaction: HTRF assay (AID 743207).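 Note: 0% = DMSO with GCK present and -100% = DMSO wells lacking GCK.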 A digest of the protocol: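 HTRF read-out (ex 320 nm; 615/665 nm emission) after 60 min RT equilibration of 5 nM GST-GCK, 5 nM FLAG-GKRP, 2 uM S6P, compound and anti-FLAG/anti-GST detection antibodies; signal normalized between DMSO wells with and without GCK.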

A short description of assay [10]: qHTS Assay for Identifying Gametocytocidal Compounds (AID 743244).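 Note: % is set by controls: 0 for no effect and ±100 for the full control effect; actives lower the fluorescent signal which means gametocytes are killed.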 The note with it: P. falciparum 3D7 stage III-V gametocytes, alamarBlue, 72 h; max response: stronger effect = lower value. The method in brief:
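Late gametocytes (III–V), P. falciparum 3D7; 72 h drug, then 24 h alamarBlue; resazurin reduction read by fluorescence.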

Assay [11] in a line: qHTS assay for cell viability of HEK293 cells (AID 743288). Note: % is set by controls: 0 for no effect and ±100 for the full control effect; nearly all actives have a fitted effect of over 50% in size. The note with it: ATP luminescence (CellTiter-Glo), 18 h; max response: stronger effect = lower value. A digest of the protocol:
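ATP luminescence (CellTiter-Glo) reports metabolically competent cell number after parental HEK293 cells, 2,000/well, were treated with DMSO-dissolved compounds for 18 h at 37 C; reagent incubation 30 min, room temperature.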

Assay [12] can be described thus: qHTS assay for cell viability of the p53RE-bla HCT-116 cell line (AID 743292). Note: % is set by controls: 0 for no effect and ±100 for the full control effect; nearly all actives have a fitted effect of over 55% in size. The method in brief: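 Luminescent ATP quantitation (CellTiter-Glo) served as the viability read-out; reagent was added after 16 h compound exposure at 37 C and read after 30 min at room temperature. Cells: p53RE-bla HCT-116, 4,000 per well.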
Assay [13] in a line: qHTS profiling of the MIPE4 collection as inhibitors of Plasmodium falciparum (3D7) proliferation (AID 743344; call rule not given here;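 note: scaled between DMSO vehicle wells and 0.29 µM artemisinin as full inhibition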). The following applies: P. falciparum 3D7 in erythrocytes, SYBR Green DNA fluorescence, 72 h; at 28.5 µM (top of the series) unless noted. The method in brief: (§1)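 Parasite DNA was quantified by SYBR Green I fluorescence (ex 485, em 535 nm) after overnight lysis in saponin/Triton buffer at room temperature. Cultures at 0.3% parasitemia and 2.5% hematocrit were first exposed to compound for 72 h at 37 C; signals were normalised to artemisinin (0.29 uM) and vehicle wells.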

Assay [14] is described as follows: qHTS profiling of the MIPE4 collection as inhibitors of Plasmodium falciparum (DD2) proliferation (AID 743345; call rule not given here). The note with it: P. falciparum Dd2 in erythrocytes, SYBR Green DNA, 72 h; at 28.5 µM (top of the series) unless noted. A digest of the protocol: as §1
Assay [15] in a line: qHTS profiling of the MIPE4 collection as inhibitors of Plasmodium falciparum (DD2) proliferation (Rep 2) (AID 743346; call rule not given here). The note with it: P. falciparum Dd2 in erythrocytes, SYBR Green DNA, 72 h; at 28.5 µM (top of the series) unless noted. The method in brief:
as §1

Assay [16] concerns the target Arylsulfatase A (Homo sapiens) (UniProt P15289). Put plainly: qHTS screen for enhancers of Arylsulfatase A (ASA1): LOPAC Validation Assay (AID 720538). Note: 0% is about no effect. The method in brief: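 Read-out: fluorescence at Ex=525/Em=598 nm after 1N NaOH final stop. Patient fibroblasts carrying ASA-I179S had 48h compound exposure, then 14h room-temperature pNCS hydrolysis (0.5mM final) in lysis buffer. Signal increase = enhanced activity.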

Values joined by “and” are separate entries in the source; they are usually repeats but may differ in a detail not shown here. Identical values can stand only once. Results filed as inconclusive are left out. Active and inactive are the calls of the source. Unless noted, calls come from the whole dose curve; as a rule, active = well fitted curve in the direction sought with a large enough effect; inconclusive = small, poorly fitted or top-dose-only effect, or another doubt; inactive = no such curve, though single readings can be large; an effect the other way counts as inactive or inconclusive.

Arylsulfatase A (Homo sapiens), sequence (P15289 whole entry, looked up): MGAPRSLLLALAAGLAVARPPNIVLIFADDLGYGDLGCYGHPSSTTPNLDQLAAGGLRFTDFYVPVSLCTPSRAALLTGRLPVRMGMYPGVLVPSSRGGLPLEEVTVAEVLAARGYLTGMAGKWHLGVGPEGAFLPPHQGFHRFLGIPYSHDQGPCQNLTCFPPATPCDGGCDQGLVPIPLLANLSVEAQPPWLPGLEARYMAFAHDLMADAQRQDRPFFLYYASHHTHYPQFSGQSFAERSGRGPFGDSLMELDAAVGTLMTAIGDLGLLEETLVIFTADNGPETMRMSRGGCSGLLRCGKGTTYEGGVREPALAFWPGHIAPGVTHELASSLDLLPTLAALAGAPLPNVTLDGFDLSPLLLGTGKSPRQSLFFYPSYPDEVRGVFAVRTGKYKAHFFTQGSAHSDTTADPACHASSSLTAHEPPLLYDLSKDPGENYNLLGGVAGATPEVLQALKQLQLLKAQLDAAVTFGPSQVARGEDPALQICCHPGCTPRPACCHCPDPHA

With `NS(=O)(=O)c1cc2c(cc1Cl)NCNS2(=O)=O`, the call in assay [1], in assay [2] and in assay [4] was inactive. The Potency entry in assay [3], in assay [5], in assay [7], in assay [8], in assay [9] and in assay [12] was “inactive” throughout. Moreover, the max response was 0.152% (inactive) and 15.5% (inactive) in assay [6]; 6.34% (inactive) and 16.2% (inactive) in assay [10]; -3.61% (inactive) and 2.79% (inactive) in assay [11]. The compound also showed a parasite growth, % of DMSO control in assay [13] of 53.2%. Besides, in [14], the parasite growth remaining, % of DMSO control (lower = more inhibition) amounted to 53.5%. The parasite growth, % of control (lower = inhibition) in assay [15] stood at 39.6%.

In the case of `COc1ccccc1N1CCN(CC(O)COc2cccc3ccccc23)CC1` (stereo not drawn), the result in assay [1] and in assay [2] was inactive. Besides, the Potency result in assay [3], in [7], in assay [8] and in assay [9] was “inactive” each time. In addition, the max response in [10] was 7.63% (inactive) and 7.03% (inactive). This compound also yielded a parasite growth, % of DMSO control in assay [13] of 64.9%. Besides, the parasite growth remaining, % of DMSO control (lower = more inhibition) in assay [14] was determined as 98.8%. The parasite growth, % of control (lower = inhibition) in assay [15] worked out at 65.8%.

Take `CCc1cccc2c3c([nH]c12)C(CC)(CC(=O)O)OCC3` (stereo not drawn): the outcome in [1] and in [2] was inactive. Also, the Potency entry in assay [3], in assay [7], in assay [8] and in assay [9] was “inactive” in each case. For the same compound, the max response in [10] is 10.8% (inactive) and -5.14% (inactive). Further, the parasite growth, % of DMSO control in assay [13] stood at 71%. In [14], the parasite growth remaining, % of DMSO control (lower = more inhibition) worked out at 86%. For the same compound, the parasite growth, % of control (lower = inhibition) in assay [15] was 85%.

`NCCS(=O)(=O)O`: the result in [1], in [2] and in assay [4] was inactive. Besides, the Potency entry in [3], in [5], in assay [7], in [8], in [9] and in assay [12] was “inactive” throughout. In addition, the max response in assay [6] was 5.47% (inactive); in assay [10], -8.78% (inactive) and 22.4% (inactive); in assay [11] it was 10.5% (inactive). For the same compound, in [13], the parasite growth, % of DMSO control is 102%. Also, the parasite growth remaining, % of DMSO control (lower = more inhibition) in assay [14] stood at 102%. For the same compound, the parasite growth, % of control (lower = inhibition) in assay [15] was determined as 90.9%.

With `Cn1c(=O)c2[nH]cnc2n(C)c1=O`, the result in assay [1], in [2] and in assay [4] was inactive. In addition, the Potency entry in [3], in assay [5], in [7], in assay [8], in assay [9] and in [12] was “inactive” each time. Besides, the max response was 0.323% (inactive) in [6]; 2.17% (inactive) and 13.8% (inactive) in [10]; 2.06% (inactive) in assay [11]. The parasite growth remaining, % of DMSO control (lower = more inhibition) in assay [14] was 102%.

Take `CN1C(C(=O)Nc2ccccn2)=C(O)c2ccccc2S1(=O)=O`: the Potency result in [16], in assay [3], in assay [7], in [8] and in assay [9] was “inactive” each time. Moreover, the compound was called inactive in assay [1]. Further, in assay [10], the max response is -1.29% (inactive) and 1.85% (inactive). In assay [13], this compound yielded a parasite growth, % of DMSO control of 77.2%. Further, the parasite growth remaining, % of DMSO control (lower = more inhibition) in assay [14] was 88.2%. Further, the parasite growth, % of control (lower = inhibition) in [15] was 136%.

As to `CC(C)NCC(O)c1ccc(O)c(O)c1` (stereo not drawn), the result in assay [1], in assay [2] and in [4] was inactive. Moreover, the Potency result in [3], in [5], in [7], in assay [8], in [9] and in [12] was “inactive” each time. Further, the max response in assay [6] is 0.482% (inactive) and -3.43% (inactive); in [10], -2.95% (inactive); in assay [11] it was 0.858% (inactive) and -11.4% (inactive). In [13], the parasite growth, % of DMSO control is 10.6%. Moreover, the parasite growth remaining, % of DMSO control (lower = more inhibition) in assay [14] stood at 91.4%. Also, in assay [15], the parasite growth, % of control (lower = inhibition) came to 9.11%.

Source of the values: PubChem BioAssay (NCATS).
